This note sets out measurements from PubChem BioAssay (NCATS).

A short description of experiment [1]: Quantitative high throughput screen for delayed death inhibitors of the malarial parasite plastid, 96 hour incubation (AID 488745). Further: nearly all actives have a fitted effect of over 70% in size. Further: potency means the concentration at half of the fitted maximal effect. In a few lines: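 Infected erythrocytes were added to compound in Albumax-supplemented RPMI 1640 at 0.1% parasitemia and 2% hematocrit (final), incubated 96 h at 37 C under 5% CO2, then luciferase reagent was added and luminescence measured.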

A short description of experiment [2]: Quantitative high throughput screen for delayed death inhibitors of the malarial parasite plastid, 48 hour incubation (AID 488752). Further: nearly all actives have a fitted effect of over 65% in size. Further: potency means the concentration at half of the fitted maximal effect. The essentials: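 Readout is firefly luciferase luminescence from a reporter integrated into the parasite genome, with lower signal taken as inhibited growth. Infected red cells (0.1% parasitemia, 2% hematocrit final) are cultured with compound for one 48 h cycle at 37 C.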

The nature of experiment [3]: High Content Imaging Cell-Based qHTS for Inhibitors of the mTORC1 Signaling Pathway in MEF (Tsc2-/-, p53-/-) Cells (AID 2666).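 Further: percent of cells scored positive for phospho-rpS6 Ser235/236 immunostaining by imaging.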 The essentials:
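Phospho-rpS6 (Ser235/236) immunofluorescence, normalized and scored as % positive cells using rapamycin and DMSO controls, was read in empty-vector Tsc2-/-, p53-/- MEFs after 24 h compound exposure at 37 C; propidium iodide counted cells.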

In experiment [4] the target is Ubiquitin carboxyl-terminal hydrolase 2 (Homo sapiens) (UniProt O75604). Put plainly: qHTS Validation Assay for Inhibitors of Ubiquitin-specific Protease USP2a Using CHOP2 as the Reporter (AID 463106). The essentials: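 USP2 core (10 nM final) was preincubated with compound 30 min at RT in pH 8.0 Tris/CaCl2/beta-ME/CHAPS buffer. Ub-CHOP2 and reporter substrate (25 nM final each) were then added, with fluorescence (Ex 485/Em 531) read after 60 min. Data were normalized to NEM full inhibition and fitted to concentration-response curves.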
Sequence of Ubiquitin carboxyl-terminal hydrolase 2 (Homo sapiens) (O75604 whole entry, looked up): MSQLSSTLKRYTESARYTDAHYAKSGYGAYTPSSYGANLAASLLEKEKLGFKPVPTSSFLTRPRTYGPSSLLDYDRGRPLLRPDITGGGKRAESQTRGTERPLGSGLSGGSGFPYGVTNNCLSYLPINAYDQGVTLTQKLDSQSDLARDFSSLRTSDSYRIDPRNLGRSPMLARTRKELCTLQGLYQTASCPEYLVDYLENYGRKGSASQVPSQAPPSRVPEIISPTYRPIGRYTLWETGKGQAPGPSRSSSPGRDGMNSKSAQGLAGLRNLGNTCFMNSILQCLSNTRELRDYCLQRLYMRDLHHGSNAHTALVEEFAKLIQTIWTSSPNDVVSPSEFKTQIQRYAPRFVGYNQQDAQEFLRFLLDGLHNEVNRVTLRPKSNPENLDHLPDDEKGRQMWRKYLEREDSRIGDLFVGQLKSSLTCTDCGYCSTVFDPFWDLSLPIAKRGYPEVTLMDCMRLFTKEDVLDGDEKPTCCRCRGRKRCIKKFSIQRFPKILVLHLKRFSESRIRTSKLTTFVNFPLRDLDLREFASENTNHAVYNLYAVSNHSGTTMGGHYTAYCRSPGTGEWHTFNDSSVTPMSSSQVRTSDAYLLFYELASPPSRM

For experiment [5], the target named is DNA polymerase III PolC-type (Bacillus subtilis (strain 168)) (UniProt P13267). Put plainly: qHTS Validation Assay for the Inhibitors of DNA Replication in Gram-Positive Bacteria (AID 485295).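 Further: reconstituted holoenzyme with PolC plus beta clamp SSB and primase; PicoGreen fluorescence of double-stranded DNA made on primed circular M13 template; series mostly up to about 57 µM.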 The essentials:
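Primed replication of single-stranded M13Gori by a four-protein B. subtilis holoenzyme is measured at room temperature. Double-stranded product is quantified by PicoGreen fluorescence after an EDTA stop; inhibition is scaled between DMSO and EDTA controls.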
Background: In qHTS, concentration-response curves come from the screen itself.

The target of experiment [6] is Tumor susceptibility gene 101 protein (Homo sapiens) (UniProt Q99816). In words: qHTS Validation Assay for Iinhibitors of HIV-1 Budding by Blocking the Interaction of PTAP/TSG101 (AID 485342; calls by dose curve). In a few lines:
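Fluorescence anisotropy measured PTAP-Tsg101 interaction. Final concentrations were 10 uM protein domain and 50 nM labeled peptide, equilibrated 20 min at room temperature.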

The target of experiment [7] is Beta-2 adrenergic receptor (Homo sapiens) (UniProt P07550). Put plainly: qHTS validation assay of beta-arrestin-biased ligands of beta2-adrenergic receptor (AID 485366). The essentials:
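Tango cells expressing recombinant beta2-AR and beta-arrestin with tTA-driven luciferase, in DMEM with 1% FBS. Compounds were titrated up to 46 microM for 18 hr at 37 degrees C. Luminescence was read 15 min after substrate; curves were fitted and class-assigned.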

Experiment [8] concerns the target Thioredoxin reductase 1, cytoplasmic (Rattus norvegicus) (UniProt O89049). In words: qHTS Assay for Substrates of Mammalian Selenoprotein Thioredoxin Reductase 1 (TrxR1) (AID 488772).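 Further: NADPH fluorescence in the first read after selenite addition and not the 8 min delta; series mostly up to about 57 µM; a drop in NADPH fluorescence below the no-compound background marks a TrxR1 substrate.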 In a few lines: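 Quantitative HTS in Tris-HCl buffer at pH 7.5 with EDTA and Tween-20, using rat TrxR1, 400 uM NADPH and 400 uM selenite (final). A fall in initial NADPH fluorescence relative to background marked substrate behaviour.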

The target of experiment [9] is Flap endonuclease 1 (Homo sapiens) (UniProt P39748). In words: qHTS Validation Assay for the Inhibitors of Human Flap endonuclease 1 (FEN1) (AID 488816). In a few lines: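 Human FEN1 (10 nM) preincubated 15 min at room temperature with compounds, then flap DNA substrate added at 50 nM final. Fluorescence read at 0 and 15 min; concentration-response fitted with four-parameter Hill equation.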
Sequence of Flap endonuclease 1 (Homo sapiens) (P39748 whole entry, looked up): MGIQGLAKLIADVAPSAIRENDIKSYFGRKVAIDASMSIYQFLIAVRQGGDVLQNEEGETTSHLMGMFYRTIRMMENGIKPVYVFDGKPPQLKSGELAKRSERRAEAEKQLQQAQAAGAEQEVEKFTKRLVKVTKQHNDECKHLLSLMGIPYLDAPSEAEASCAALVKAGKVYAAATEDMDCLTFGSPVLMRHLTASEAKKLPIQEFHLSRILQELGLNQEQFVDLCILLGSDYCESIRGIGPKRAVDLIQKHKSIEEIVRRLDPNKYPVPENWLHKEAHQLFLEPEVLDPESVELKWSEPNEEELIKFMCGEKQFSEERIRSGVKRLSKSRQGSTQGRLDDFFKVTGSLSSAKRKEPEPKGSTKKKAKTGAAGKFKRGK

In experiment [10] the target is M-phase phosphoprotein 8 (Homo sapiens) (UniProt Q99549). Put plainly: qHTS Validation Assay for Inhibitors for MPP8 Chromodomain Interactions with Methylated Histone Tails (AID 488949). Further: nearly all actives have a fitted effect of over 55% in size. Further: potency means the concentration at half of the fitted maximal effect. The essentials:
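Disruption of the preformed MPP8–trimethyl-H3K9 peptide complex (both 50 nM, 30 min, RT) is measured after 30 min compound exposure, using AlphaScreen proximity beads; aurintricarboxylic acid titration serves as plate control.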

The nature of experiment [11]: Cytometric Cell-Based qHTS for Inhibitors of the mTORC1 Signaling Pathway in MEF (Tsc2-/-, p53-/-) Cells (AID 2660).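 Further: percent of cells above a phospho-rpS6 to PI ratio cutoff in each well; series mostly up to about 38 µM.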 In a few lines: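 Tsc2-/-, p53-/- MEFs (empty vector) exposed to compound 24 h at 37 C, fixed, stained with Alexa-488 anti-phospho-rpS6 Ser235/236 and propidium iodide. Acumen laser scanning; phospho-S6/PI ratio thresholded against 7.5 nM rapamycin, reported as % positive cells.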

In experiment [12] the target is ATP-dependent 6-phosphofructokinase (Trypanosoma brucei brucei) (UniProt O15648). Put plainly: qHTS Validation Assay to Find Inhibitors of T. brucei phosphofructokinase (AID 485368). Further: potency means the concentration at half of the fitted maximal effect. In a few lines:
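Activity was read as ADP production by luminescence (ADP-Glo) after 45 min at room temperature. The enzyme was 1.25nM PFK in 0.1M TEA pH 8.0 with 0.5 mM F6P, 0.1mM ATP and 5 mM MgCl2. Compounds were titrated up to 57 uM and % activity normalized to no-enzyme and full-enzyme controls.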

The target in experiment [13] is Thioredoxin reductase 1, cytoplasmic (Rattus norvegicus) (UniProt O89049). In words: qHTS Assay for Inhibitors of Mammalian Selenoprotein Thioredoxin Reductase 1 (TrxR1) (AID 488773). Further: nearly all actives have a fitted effect of over 40% in size. Further: potency means the concentration at half of the fitted maximal effect. Particulars: Potency: inhibition. The essentials: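 Steps: enzyme (90 nM) plus NADPH (400 uM final), 5 min at ~22 deg C; compound added, 15 min; selenite (400 uM final) added; fluorescence followed for 8 min. Concentration-response curves derived from the normalized delta values.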
Sequence of Thioredoxin reductase 1, cytoplasmic (Rattus norvegicus) (O89049 whole entry, looked up): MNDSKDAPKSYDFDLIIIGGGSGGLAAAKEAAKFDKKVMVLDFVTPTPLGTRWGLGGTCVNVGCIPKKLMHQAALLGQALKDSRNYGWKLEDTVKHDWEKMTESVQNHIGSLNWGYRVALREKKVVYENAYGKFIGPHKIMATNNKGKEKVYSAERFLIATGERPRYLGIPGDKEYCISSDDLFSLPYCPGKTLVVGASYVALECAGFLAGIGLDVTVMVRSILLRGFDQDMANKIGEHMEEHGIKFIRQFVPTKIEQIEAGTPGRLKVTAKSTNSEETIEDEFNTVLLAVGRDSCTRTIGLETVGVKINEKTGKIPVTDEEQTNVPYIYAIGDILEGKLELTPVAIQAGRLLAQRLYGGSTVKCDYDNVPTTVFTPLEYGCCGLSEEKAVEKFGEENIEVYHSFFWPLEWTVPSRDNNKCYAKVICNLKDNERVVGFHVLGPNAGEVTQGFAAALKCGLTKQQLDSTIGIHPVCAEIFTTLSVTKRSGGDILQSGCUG

The target of experiment [14] is Chromobox protein homolog 1 (Homo sapiens) (UniProt P83916). In words: qHTS Validation Assay for Inhibitors of HP1-beta Chromodomain Interactions with Methylated Histone Tails (AID 488953). Further: nearly all actives have a fitted effect of over 50% in size. Further: potency means the concentration at half of the fitted maximal effect. The essentials: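 50 nM HP1-beta + 50 nM biotin-H3(1-18)K9me3, PBS pH 7.4, 0.01% Tween-20, 30 min RT; compound added, 30 min RT; AlphaScreen beads 10 ug/mL final, 30 min dark; luminescence read.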
Sequence of Chromobox protein homolog 1 (Homo sapiens) (P83916 whole entry, looked up): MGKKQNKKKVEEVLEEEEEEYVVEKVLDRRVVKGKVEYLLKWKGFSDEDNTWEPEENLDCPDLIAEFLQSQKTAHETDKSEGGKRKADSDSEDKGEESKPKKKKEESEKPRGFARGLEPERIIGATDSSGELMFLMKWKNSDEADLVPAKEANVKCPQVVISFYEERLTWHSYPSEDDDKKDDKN

Experiment [15] in a line: High Content Imaging Cell-Based qHTS for Inhibitors of the mTORC1 Signaling Pathway in MEF Cells (AID 2667).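 Further: Tsc2-/- p53-/- MEFs stably re-expressing wild-type Tsc2 exposed 24 h; series mostly up to about 38 µM.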 The essentials: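 WT MEFs (Tsc2-/-, p53-/- re-expressing Tsc2), in DMEM + 10% FBS, were treated with compound for 24 h at 37 C. Cells were then fixed and stained for phospho-rpS6 Ser235/236 with propidium iodide as cell count. Values are % positive cells, with thresholds set against rapamycin-treated cells.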

A short description of experiment [16]: Cytometry Cell-Based qHTS for Inhibitors of the mTORC1 Signaling Pathway in MEF cells (AID 2668).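 Further: Tsc2-/- p53-/- mouse embryonic fibroblasts stably re-expressing wild-type Tsc2; percent cells positive for phospho-rpS6 Ser235/236 relative to propidium iodide stain; series mostly up to about 38 µM.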 The essentials:
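Pathway inhibition in WT Tsc2-rescued Tsc2-/-, p53-/- MEFs is measured as the Alexa-488 phospho-rpS6 to propidium iodide intensity ratio after 24 hrs of compound at 37 degree Celsius. PI-stained cell number gives viability.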

The nature of experiment [17]: qHTS Validation Assay to Find Inhibitors of Chronic Active B-Cell Receptor Signaling (AID 485345; active means well fitted curve in the direction sought with a large enough effect in the main read-out, with a control signal flat, not every such curve was filed as active). The essentials:
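TMD8 ABC-DLBCL cells stably carrying doxycycline-inducible IkappaBalpha–green luciferase fusion plus unfused red luciferase; compounds 46 uM to 3 nM, 4 h at 37C with doxycycline. Corrected green/red luminescence ratio normalized to 10 uM MG-132 and basal cell wells; curves fitted.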

Values joined by “and” are separate entries in the source; they are usually repeats but may differ in a detail not shown here. Equal values may be shown once. Records with an inconclusive call do not appear. Active and inactive are the calls of the source. Unless noted, the call rests on the fitted dose curve; in most records, active means well fitted curve in the direction sought with a large enough effect; inconclusive means small, poorly fitted or top-dose-only effect, or another doubt; inactive means no such curve, though single readings can be large; an effect the other way counts as inactive or inconclusive.

Sequence of DNA polymerase III PolC-type (Bacillus subtilis (strain 168)) (P13267 whole entry, looked up): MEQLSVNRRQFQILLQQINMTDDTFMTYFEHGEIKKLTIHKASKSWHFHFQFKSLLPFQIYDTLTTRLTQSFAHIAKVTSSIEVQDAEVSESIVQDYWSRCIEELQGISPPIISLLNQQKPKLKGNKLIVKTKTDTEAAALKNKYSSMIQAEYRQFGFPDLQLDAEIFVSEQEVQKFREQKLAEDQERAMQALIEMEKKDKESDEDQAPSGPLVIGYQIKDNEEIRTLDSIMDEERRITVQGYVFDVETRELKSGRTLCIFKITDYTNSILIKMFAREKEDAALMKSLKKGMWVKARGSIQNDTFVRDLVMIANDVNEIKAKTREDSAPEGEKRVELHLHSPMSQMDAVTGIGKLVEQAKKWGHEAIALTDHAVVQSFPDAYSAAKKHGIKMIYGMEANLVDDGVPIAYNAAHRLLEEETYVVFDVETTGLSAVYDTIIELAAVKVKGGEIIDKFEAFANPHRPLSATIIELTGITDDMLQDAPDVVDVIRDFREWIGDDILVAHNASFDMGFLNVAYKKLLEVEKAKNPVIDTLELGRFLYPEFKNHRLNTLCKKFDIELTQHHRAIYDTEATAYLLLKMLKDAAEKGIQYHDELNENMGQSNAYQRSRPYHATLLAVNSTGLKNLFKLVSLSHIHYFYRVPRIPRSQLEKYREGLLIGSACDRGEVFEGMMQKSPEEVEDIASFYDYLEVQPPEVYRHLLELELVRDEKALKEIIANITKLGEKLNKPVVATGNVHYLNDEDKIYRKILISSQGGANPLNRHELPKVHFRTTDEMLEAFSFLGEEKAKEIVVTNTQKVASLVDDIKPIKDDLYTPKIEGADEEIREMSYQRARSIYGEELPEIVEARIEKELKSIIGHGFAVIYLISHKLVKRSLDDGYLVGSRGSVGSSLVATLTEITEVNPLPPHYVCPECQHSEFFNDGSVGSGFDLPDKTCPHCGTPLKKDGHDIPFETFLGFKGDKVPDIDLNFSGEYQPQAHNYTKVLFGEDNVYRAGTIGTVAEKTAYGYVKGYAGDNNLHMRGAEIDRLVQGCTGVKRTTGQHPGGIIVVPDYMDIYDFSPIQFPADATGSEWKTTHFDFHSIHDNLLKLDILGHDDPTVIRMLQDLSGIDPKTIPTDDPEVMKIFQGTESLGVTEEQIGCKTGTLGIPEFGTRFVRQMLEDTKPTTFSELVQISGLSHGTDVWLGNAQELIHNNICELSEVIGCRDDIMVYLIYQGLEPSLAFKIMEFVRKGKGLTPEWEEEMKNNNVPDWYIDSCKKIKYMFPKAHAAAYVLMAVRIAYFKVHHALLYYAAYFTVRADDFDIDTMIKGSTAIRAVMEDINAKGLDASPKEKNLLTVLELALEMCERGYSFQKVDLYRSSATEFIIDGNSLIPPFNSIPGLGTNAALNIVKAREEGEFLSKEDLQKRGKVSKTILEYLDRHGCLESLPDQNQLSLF
Sequence of Beta-2 adrenergic receptor (Homo sapiens) (P07550 whole entry, looked up): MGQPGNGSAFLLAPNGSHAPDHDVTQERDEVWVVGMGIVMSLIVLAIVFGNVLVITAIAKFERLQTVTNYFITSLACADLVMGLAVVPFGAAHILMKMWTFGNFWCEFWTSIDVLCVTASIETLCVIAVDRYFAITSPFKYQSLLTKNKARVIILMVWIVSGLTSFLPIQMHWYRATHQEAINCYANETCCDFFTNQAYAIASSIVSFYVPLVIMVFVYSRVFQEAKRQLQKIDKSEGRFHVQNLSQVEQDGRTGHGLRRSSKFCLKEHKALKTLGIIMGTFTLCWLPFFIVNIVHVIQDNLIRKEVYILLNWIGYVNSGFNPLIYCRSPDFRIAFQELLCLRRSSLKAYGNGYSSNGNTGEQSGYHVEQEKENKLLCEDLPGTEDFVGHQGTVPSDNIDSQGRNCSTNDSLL
Sequence of M-phase phosphoprotein 8 (Homo sapiens) (Q99549 whole entry, looked up): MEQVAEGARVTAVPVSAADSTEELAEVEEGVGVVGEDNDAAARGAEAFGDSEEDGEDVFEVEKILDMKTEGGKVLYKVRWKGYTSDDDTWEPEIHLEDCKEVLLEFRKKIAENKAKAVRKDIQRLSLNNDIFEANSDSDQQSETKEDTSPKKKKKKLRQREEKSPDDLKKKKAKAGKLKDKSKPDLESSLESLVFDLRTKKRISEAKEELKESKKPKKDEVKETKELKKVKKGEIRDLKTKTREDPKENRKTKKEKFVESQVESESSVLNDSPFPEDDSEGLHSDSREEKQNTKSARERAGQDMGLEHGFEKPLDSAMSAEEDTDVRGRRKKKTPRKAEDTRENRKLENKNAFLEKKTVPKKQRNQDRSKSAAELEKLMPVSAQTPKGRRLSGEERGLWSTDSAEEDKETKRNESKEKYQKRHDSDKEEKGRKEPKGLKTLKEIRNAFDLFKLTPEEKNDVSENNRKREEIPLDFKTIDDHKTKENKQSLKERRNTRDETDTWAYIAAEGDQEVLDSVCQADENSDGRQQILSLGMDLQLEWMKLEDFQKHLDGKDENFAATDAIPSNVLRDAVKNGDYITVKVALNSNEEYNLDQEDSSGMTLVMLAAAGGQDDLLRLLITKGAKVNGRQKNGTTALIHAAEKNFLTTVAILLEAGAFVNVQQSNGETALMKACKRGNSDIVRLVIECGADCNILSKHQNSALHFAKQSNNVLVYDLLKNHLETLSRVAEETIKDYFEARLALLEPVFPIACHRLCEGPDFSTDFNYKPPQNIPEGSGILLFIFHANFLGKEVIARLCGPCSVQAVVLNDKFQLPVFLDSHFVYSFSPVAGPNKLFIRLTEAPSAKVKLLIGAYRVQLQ
Sequence of Tumor susceptibility gene 101 protein (Homo sapiens) (Q99816 whole entry, looked up, the tested form may be a part): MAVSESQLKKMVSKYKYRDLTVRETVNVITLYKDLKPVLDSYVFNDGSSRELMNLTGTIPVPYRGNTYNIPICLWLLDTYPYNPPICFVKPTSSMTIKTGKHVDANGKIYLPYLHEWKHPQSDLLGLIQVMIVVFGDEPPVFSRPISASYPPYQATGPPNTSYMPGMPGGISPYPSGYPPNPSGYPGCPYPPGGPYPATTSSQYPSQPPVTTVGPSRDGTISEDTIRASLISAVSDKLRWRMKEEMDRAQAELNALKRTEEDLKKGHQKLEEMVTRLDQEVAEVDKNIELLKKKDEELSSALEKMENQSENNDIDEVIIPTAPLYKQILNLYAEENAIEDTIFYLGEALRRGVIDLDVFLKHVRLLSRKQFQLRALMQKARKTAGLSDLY

On to `CC[C@@H](C)[C@H]1O[C@]2(CC[C@@H]1C)C[C@@H]1C[C@@H](C/C=C(\C)[C@@H](O[C@H]3C[C@H](OC)[C@@H](O[C@H]4C[C@H](OC)[C@@H](O)[C@H](C)O4)[C@H](C)O3)[C@@H](C)/C=C/C=C3\CO[C@@H]4[C@H](O)C(C)=C[C@@H](C(=O)O1)[C@]34O)O2`, for which the results for the Potency in experiment [1] and in experiment [2] were 0.117 µM (active) and 1.65 µM (active), respectively.

For `CNCC[C@H](Oc1ccc(C(F)(F)F)cc1)c1ccccc1`, the Potency entry in experiment [3], in experiment [4], in experiment [5], in experiment [8], in experiment [9] and in experiment [10] was “inactive” in each case. The compound was called inactive in experiment [6] and in [7].

As for `Nc1ccn([C@@H]2O[C@H](CO)[C@@H](O)[C@@H]2O)c(=O)n1`, the Potency entry in [2] and in experiment [10] was “inactive” throughout.

For `COc1ccccc1N1CCN(CCN(C(=O)c2ccc(I)cc2)c2ccccn2)CC1`, the compound was called inactive in experiment [11], in [6] and in [7]. Further, the Potency entry in experiment [3], in experiment [4], in [5], in [12], in [8] and in experiment [13] was “inactive” in each case. For the same compound, the Potency result in experiment [9] and in experiment [10] was “inactive” throughout.

On to `O=C1O/C(=C/Br)CCC1c1cccc2ccccc12` (stereo not drawn), for which the result in [11] and in experiment [7] was inactive. In addition, the Potency entry in experiment [3], in [4], in experiment [5], in [1], in [2] and in experiment [8] was “inactive” each time. Further, the Potency result in experiment [9], in experiment [10] and in [14] was “inactive” each time. Besides, the Potency in [13] was 2.67 µM (active).

For the compound `CN(C)c1ccc(/C=C2\C(=O)Nc3ccccc32)cc1`, the result in experiment [11], in experiment [6] and in experiment [7] was inactive. The Potency entry in experiment [3], in experiment [4], in experiment [5] and in experiment [9] was “inactive” in each case. The Potency is 28.2 µM (active) and 10.6 µM (active) in [10]; 28.2 µM (active) in experiment [14].

In the case of `CCCCCC(O)c1cccc(OCc2ccc3ccccc3n2)c1` (stereo not drawn), the Potency entry in [3], in experiment [15], in [16], in [4], in experiment [5] and in [2] was “inactive” throughout. Further, the Potency entry in experiment [8], in experiment [13], in [9], in experiment [10] and in experiment [14] was “inactive” each time. Besides, the compound was called inactive in experiment [6] and in experiment [7].

Consider `CCOC(=O)C1=C(C)NC(C)=C(C(=O)OCC)C1c1c(F)c(F)c(F)c(F)c1F`, for which the Potency entry in experiment [4], in experiment [5], in experiment [8], in experiment [13], in experiment [9] and in experiment [10] was “inactive” each time. Also, the Potency result in experiment [14] is “inactive”. The compound was called inactive in [6] and in [7].

In the case of `O=Nc1ccc2oc(=O)ccc2c1`, the Potency result in [4], in [5], in experiment [1], in [2], in [8] and in experiment [9] was “inactive” in each case. Besides, the compound was called inactive in [6] and in [7]. In addition, the Potency is 19 µM (active) in experiment [12], 39.8 µM (active) in [10] and 39.8 µM (active) in [14].

Take `N#C/C(=C\c1ccc(O)c(O)c1)C(=O)NCCCc1ccccc1`: the compound was called inactive in experiment [11] and in [7]. Besides, the Potency result in [3], in [4], in experiment [8] and in experiment [9] was “inactive” throughout. The Potency in [10] is 7.08 µM (active) and 8.44 µM (active); in [14], 5.62 µM (active).

For the compound `N=c1ccn2c(n1)O[C@H]1[C@H](O)[C@@H](CO)O[C@H]12`, the Potency entry in [3], in [15], in experiment [4], in [5], in experiment [12] and in experiment [8] was “inactive” each time. Also, the Potency result in experiment [13], in experiment [9], in experiment [10] and in [14] was “inactive” throughout. The call in experiment [6], in experiment [17] and in experiment [7] was inactive.
